Holding throughout (parameters): scale not given: direction of the effect not stated beside the values
The target of assay [1] is Protein translocase subunit SecA (Escherichia coli (strain K12)) (UniProt P10408). The assay is described as follows: Assay to Identify E. coli SecA ATPase Inhibitors. Particulars: 30 µM. Type of assay: functional.
For assay [2], the target named is T1, Ubiquitin-activating enzyme e1, putative (Leishmania donovani (strain BPK282A1)) (UniProt E9BSI1).
T1 sequence (whole entry): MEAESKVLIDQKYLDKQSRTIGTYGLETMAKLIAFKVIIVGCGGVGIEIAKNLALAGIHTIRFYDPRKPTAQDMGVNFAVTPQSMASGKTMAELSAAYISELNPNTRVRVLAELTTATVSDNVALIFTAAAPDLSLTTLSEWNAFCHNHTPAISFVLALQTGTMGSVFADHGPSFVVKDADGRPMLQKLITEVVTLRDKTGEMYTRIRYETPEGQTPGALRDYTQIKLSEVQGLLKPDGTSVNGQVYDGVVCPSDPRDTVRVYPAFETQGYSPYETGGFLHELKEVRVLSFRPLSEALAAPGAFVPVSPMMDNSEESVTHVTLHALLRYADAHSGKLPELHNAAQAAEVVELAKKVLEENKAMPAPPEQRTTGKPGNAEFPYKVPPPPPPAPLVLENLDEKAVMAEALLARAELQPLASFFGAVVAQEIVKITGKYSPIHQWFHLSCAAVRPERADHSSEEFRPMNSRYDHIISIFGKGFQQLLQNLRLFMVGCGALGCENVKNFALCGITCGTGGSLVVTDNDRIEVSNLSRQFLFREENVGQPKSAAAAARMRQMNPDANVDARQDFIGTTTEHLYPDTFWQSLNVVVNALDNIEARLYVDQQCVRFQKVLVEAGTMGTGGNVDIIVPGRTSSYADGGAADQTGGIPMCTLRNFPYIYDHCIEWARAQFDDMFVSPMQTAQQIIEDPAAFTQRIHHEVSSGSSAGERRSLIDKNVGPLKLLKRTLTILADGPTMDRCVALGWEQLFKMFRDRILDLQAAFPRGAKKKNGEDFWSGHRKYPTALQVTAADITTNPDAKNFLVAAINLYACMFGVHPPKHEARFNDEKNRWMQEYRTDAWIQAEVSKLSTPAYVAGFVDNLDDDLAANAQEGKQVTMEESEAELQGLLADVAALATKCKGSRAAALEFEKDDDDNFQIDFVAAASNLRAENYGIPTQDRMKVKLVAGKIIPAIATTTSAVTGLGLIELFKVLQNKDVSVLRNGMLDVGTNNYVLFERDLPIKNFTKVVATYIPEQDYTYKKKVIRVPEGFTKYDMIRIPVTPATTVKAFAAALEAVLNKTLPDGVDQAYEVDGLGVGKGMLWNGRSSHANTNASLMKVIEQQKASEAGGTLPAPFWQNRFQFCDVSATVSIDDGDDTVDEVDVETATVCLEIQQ
The assay is described as follows: Leishmania donovani Ubiquitin Activating Enzyme (LdE1). Type of assay: functional. The note with it: 30 µM.

Assay [3] addresses AMP-activated protein kinase, AMPK (Homo sapiens) (UniProt P54646+O43741+P54619+Q9UGJ0+Q9Y478+Q13131+Q9UGI9). The assay is described as follows: AMP-dependent Kinase enzyme assay. An in vitro enzyme assay that detects ADP turnover that is directly proportional to AMPK activity. This uses naive AMPK that is activated during the assay with MK-8722. The note with it: 30 µM. It is filed as functional.

Assay [4] deals with Sialic acid-binding Ig-like lectin 9 (Homo sapiens) (UniProt Q9Y336). The assay is described as follows: Hs-Siglec9 ALPHAscreen SOP 20170721. The note with it: 10 µM. Background: Bead proximity is the source of the signal in Alpha formats.
The next assay concerns Trypanosoma cruzi. The assay is described as follows: Trypanosoma cruzi phosphomannomutase and mannose-1-phosphate guanylyltransferase assay. It is filed as functional. The note with it: 10 µM.
For assay [5], the target named is T2, Arginase-2, mitochondrial (Homo sapiens) (UniProt P78540).
T2 sequence (whole entry): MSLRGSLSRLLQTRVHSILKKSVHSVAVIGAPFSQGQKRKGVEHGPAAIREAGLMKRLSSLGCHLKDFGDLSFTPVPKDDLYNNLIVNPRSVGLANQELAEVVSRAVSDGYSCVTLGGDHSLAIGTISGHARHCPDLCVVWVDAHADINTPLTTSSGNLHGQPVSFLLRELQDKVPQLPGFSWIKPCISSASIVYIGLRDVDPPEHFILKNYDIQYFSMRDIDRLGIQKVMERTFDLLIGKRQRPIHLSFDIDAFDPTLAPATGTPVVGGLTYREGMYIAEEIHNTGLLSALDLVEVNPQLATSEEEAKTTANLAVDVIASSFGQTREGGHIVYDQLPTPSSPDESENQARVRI
The assay is described as follows: in vitro enzyme assay to detect the production of urea directly proportional to the activity of Arginase II. Also: in the data most compounds retested in dose-response had high values. The note with it: 33.3 µM. It is filed as functional.

The target of assay [6] is T3, Proteasome subunit beta (Trypanosoma cruzi) (UniProt O96673).
T3 sequence (whole entry): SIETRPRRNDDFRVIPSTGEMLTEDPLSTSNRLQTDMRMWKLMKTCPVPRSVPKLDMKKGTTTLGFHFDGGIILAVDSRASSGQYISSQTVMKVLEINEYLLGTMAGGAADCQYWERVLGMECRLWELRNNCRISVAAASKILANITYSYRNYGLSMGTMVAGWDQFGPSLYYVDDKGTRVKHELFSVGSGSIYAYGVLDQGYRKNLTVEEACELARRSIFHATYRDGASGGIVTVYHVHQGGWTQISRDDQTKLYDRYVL
The assay is described as follows: Trypanosoma cruzi proteasome chymotrypsin-like activity (TcProtChymo) assay. Also: in the data most compounds retested in dose-response had high values. Type of assay: functional. Particulars: 9.37 µM.

For the next assay, the species on record is Homo sapiens. The assay is described as follows: To identify inhibition of the IFN signalling (Jak-Stat) pathway via expression of an eGFP reporter gene under the control of an IFN-stimulated response element (ISRE) containing MxA promoter. Particulars: 30 µM. It is filed as functional. On the technique in general: Reporter assays use an easily measured gene product as a stand-in for the process of interest.

Assay [7] deals with T4, Tyrosyl-tRNA synthetase, putative (Trypanosoma cruzi (strain CL Brener)) (UniProt Q4DSP6).
T4 sequence (whole entry): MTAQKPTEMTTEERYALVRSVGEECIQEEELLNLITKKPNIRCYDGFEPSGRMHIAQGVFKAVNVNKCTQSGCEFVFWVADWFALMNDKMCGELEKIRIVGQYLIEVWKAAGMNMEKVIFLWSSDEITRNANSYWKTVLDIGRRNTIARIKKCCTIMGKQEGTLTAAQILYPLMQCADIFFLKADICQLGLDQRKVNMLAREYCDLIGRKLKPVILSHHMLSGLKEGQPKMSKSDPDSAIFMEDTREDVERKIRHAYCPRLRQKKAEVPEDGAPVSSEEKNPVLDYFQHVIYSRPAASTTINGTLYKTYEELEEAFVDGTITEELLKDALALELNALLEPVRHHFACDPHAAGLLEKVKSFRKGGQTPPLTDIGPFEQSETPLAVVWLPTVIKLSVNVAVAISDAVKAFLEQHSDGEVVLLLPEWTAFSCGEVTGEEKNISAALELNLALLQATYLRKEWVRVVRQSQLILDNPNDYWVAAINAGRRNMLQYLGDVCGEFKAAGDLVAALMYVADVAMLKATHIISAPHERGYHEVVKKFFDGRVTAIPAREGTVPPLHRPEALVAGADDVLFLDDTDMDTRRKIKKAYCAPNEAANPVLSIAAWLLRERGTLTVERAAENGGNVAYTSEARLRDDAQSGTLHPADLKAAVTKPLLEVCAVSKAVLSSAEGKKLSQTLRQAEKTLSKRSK
The assay is described as follows: Trypanosoma cruzi tyrosyl tRNA synthetase (TcYRS) _High Tyrosine SOP. Also: in the data most compounds retested in dose-response had high values. Type of assay: functional. The note with it: 30 µM.

Assay [8] concerns the target T4, Tyrosyl-tRNA synthetase, putative (Trypanosoma cruzi (strain CL Brener)). The assay is described as follows: Trypanosoma cruzi tyrosyl tRNA synthetase (TcYRS) SOP. Particulars: 30 µM. It is filed as functional.
Assay [9] concerns the target Chromo domain-containing protein 1 (Saccharomyces cerevisiae (strain ATCC 204508 / S288c) (Baker's yeast)) (UniProt P32657). The assay is described as follows: ScCHD-1 Enzyme Inhibition Assay. Also: in the data most compounds retested in dose-response had high values. Type of assay: functional. Particulars: 30 µM.

Each structure is given as a SMILES string. For some of these results: Entries with a potency or affinity are not part of this list.

Sequence of Protein translocase subunit SecA (Escherichia coli (strain K12)) (P10408 whole entry): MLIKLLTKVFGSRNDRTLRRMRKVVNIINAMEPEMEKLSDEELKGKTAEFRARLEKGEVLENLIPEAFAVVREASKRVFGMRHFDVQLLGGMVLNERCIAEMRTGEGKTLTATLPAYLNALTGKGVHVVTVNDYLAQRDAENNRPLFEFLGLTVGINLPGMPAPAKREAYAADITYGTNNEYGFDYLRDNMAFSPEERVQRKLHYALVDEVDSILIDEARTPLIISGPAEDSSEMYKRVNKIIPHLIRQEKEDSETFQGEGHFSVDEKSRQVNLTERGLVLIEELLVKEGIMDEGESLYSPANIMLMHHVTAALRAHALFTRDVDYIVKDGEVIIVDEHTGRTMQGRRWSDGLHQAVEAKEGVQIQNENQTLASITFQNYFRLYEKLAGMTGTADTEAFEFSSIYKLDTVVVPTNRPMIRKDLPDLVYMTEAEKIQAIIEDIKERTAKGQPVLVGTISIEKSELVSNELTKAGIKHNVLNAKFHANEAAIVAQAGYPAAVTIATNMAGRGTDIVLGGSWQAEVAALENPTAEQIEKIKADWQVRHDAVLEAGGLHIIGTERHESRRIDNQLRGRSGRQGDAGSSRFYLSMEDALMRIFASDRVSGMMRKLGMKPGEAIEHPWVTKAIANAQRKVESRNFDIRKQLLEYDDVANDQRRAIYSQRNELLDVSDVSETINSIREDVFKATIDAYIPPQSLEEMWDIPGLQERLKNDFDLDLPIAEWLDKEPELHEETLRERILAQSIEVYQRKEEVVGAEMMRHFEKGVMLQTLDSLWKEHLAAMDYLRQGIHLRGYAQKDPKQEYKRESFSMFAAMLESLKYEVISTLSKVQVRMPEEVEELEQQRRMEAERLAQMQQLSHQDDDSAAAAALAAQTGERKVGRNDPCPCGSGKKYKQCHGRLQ
Sequence of Sialic acid-binding Ig-like lectin 9 (Homo sapiens) (Q9Y336 whole entry): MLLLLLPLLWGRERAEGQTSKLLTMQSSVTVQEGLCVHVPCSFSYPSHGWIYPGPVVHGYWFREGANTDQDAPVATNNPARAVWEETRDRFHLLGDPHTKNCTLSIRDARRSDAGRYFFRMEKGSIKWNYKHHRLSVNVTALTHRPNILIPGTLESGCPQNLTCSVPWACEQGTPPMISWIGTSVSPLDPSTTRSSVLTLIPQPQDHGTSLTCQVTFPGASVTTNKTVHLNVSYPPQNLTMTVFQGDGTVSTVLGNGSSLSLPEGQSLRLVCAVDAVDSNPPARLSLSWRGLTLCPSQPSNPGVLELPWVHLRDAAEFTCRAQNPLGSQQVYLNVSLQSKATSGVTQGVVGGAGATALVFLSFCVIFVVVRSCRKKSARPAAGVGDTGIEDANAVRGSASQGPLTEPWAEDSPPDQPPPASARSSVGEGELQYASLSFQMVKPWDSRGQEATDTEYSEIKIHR
Sequence of Chromo domain-containing protein 1 (Saccharomyces cerevisiae (strain ATCC 204508 / S288c) (Baker's yeast)) (P32657 whole entry, the tested form may be a part): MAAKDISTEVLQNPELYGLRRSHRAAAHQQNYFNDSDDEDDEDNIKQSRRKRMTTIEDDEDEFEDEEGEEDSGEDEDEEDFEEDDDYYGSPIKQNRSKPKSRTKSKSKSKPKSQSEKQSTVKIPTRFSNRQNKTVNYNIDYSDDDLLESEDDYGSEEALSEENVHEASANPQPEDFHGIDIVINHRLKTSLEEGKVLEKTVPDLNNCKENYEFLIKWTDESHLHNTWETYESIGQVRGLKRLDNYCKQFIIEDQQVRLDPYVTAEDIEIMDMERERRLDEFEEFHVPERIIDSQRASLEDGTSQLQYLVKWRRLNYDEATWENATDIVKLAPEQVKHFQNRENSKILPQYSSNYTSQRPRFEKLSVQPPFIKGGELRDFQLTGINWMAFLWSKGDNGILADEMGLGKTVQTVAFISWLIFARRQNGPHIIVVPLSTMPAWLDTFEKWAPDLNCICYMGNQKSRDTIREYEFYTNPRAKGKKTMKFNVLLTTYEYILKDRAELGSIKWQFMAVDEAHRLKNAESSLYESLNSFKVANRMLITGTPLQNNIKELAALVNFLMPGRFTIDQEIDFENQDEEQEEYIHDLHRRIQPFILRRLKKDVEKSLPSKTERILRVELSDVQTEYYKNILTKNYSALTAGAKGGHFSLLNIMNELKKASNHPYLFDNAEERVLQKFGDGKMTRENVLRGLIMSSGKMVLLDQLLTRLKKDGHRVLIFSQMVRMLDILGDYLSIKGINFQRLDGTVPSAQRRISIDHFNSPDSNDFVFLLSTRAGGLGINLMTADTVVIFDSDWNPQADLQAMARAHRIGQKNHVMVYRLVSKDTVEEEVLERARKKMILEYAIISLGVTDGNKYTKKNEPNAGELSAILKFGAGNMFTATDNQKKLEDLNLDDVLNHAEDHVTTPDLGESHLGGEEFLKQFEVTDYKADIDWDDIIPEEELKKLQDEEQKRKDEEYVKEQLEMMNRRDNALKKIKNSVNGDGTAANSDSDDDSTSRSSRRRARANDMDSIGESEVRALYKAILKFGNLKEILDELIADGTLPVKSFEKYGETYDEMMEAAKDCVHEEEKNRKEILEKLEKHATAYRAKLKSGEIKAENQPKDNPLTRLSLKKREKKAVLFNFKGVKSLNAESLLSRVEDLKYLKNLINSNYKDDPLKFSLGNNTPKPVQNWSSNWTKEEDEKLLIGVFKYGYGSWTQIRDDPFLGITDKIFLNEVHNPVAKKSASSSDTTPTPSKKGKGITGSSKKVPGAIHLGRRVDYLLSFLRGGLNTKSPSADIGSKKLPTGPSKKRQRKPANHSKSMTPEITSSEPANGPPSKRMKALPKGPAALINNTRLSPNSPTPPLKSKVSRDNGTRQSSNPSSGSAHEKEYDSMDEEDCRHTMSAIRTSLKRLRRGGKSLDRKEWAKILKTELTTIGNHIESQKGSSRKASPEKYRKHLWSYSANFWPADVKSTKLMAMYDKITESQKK

In the case of `CCc1nnsc1C(=O)N1CCOC(c2nc(C)n[nH]2)C1` (stereo unspecified), the Percent Effect in assay [1] is -5.12%; in assay [2], 8.86%; in assay [3] it was -2.61%; in assay [4], -4.1%; in the assay on Trypanosoma cruzi it was 0.718%; in [5], -0.215%. Also, the Percent Effect in assay [6] is 8.23%; in the assay filed under Homo sapiens, -0.829%; in [7] it was 5.21%; in assay [8], 17.7%; in [9], -30.2%.

Consider `Cc1oncc1C(=O)N1CCC2(CCN(Cc3ccccn3)C2=O)C1` (stereo unspecified), for which the Percent Effect in assay [1] is -5.3%; in assay [2] it was -2.74%; in assay [3], -0.544%; in assay [4], 4.81%; with Trypanosoma cruzi, -2.78%; in assay [5] it was -3.19%. Moreover, the Percent Effect in assay [6] was 8.82%; in the assay listed under Homo sapiens, 15.6%; in [7], 2.08%; in [8] it was 1.24%; in assay [9], -0.071%.

Turning to `CC(C)Nc1ncnc2c1CCN(C(=O)c1ccncc1F)CC2`, the Percent Effect is -4.14% in assay [1]; 8.11% in assay [2]; 0.552% in assay [3]; -7.16% in assay [4]; -6.35% in the assay on Trypanosoma cruzi; -2.87% in [5]. Moreover, the Percent Effect in [6] was 17.2%; in the assay filed under Homo sapiens, 4.19%; in assay [7], 3.24%; in [8] it was 10.3%; in [9], -3.13%.

On to `CC(=O)N1CCN(C(=O)NCc2csc(Br)c2)CC1`, for which the Percent Effect in assay [1] was -7.09%; in [2] it was 2.7%; in [3], 4.94%; in assay [4] it was 5.56%; in the assay with Trypanosoma cruzi, 0.0929%; in [5], -0.554%. Moreover, the Percent Effect in assay [6] is -3.77%; in the assay listed under Homo sapiens, 6.02%; in [7] it was 7.92%; in assay [8], 1.22%; in assay [9], -0.334%.

On to `CC(C)Cc1cc(NC(=O)c2ccc(=O)[nH]n2)n(C)n1`, for which the Percent Effect in assay [1] is -8.11%; in assay [2], 18.2%; in assay [3], -1.51%; in [4], 12.1%; in the assay on Trypanosoma cruzi it was 3.75%; in assay [5] it was 2.85%. In addition, the Percent Effect in assay [6] is 4.73%; in the assay listed under Homo sapiens it was 0.756%; in [7], 8.74%; in [8], 24.4%; in [9] it was -11.8%.

Regarding `NC(=O)CCN1CCC(C(=O)c2cc(F)ccc2F)CC1`, the Percent Effect is -1.09% in [1]; 7.89% in [2]; -2.87% in assay [3]; -1.51% in assay [4]; 3.21% in the assay on Trypanosoma cruzi; -5.92% in assay [5]. In addition, the Percent Effect was 0.671% in assay [6]; -0.792% in the assay filed under Homo sapiens; 3.19% in [7]; 2.6% in assay [8]; -16% in assay [9].

With `Cc1oncc1C(=O)N1CCC2(CC1)CC(c1ccccc1)C(=O)N2C` (stereo unspecified), the Percent Effect in assay [1] is -3.51%; in [2] it was -16%; in assay [3], -4.85%; in assay [4] it was 1.07%; in the assay with Trypanosoma cruzi, 3.28%; in [5], -47.1%. Moreover, the Percent Effect is 7.69% in assay [6]; -5.26% in the assay listed under Homo sapiens; -37.5% in assay [7]; -62.5% in assay [8]; -5.13% in [9].

For `Cc1cc(C)cc(-c2ccc(CC3(C(=O)O)CCOCC3)cc2)c1`, the Percent Effect in [1] is -8.77%; in [2] it was -4.05%; in assay [3], 12.1%; in [4], -1.64%; with Trypanosoma cruzi, -3.95%; in assay [5] it was -3.48%. In addition, the Percent Effect in assay [6] is 1.25%; in the assay listed under Homo sapiens, 18%; in [7] it was -20.4%; in assay [8], -37.7%; in [9] it was -2.15%.

With `Cc1ccc(C2CSCCN2C(=O)c2ccc(C(N)=O)cc2)o1` (stereo unspecified), the Percent Effect was -2.99% in assay [1]; 5.41% in assay [2]; -7.52% in assay [3]; 13.6% in assay [4]; 1.47% in the assay with Trypanosoma cruzi; 20.6% in assay [5]. The Percent Effect in assay [6] is 10%; in the assay filed under Homo sapiens, -21.9%; in assay [7], 4.3%; in assay [8], 11.1%; in assay [9], -2.9%.

For `COc1ccc(NC(=O)CNc2ccc(Br)cc2F)cc1`, the Percent Effect in [1] is -3.43%; in assay [2], 5.26%; in assay [3] it was 9.89%; in [4], 2.32%; with Trypanosoma cruzi, -0.487%; in assay [5], 0%. Besides, the Percent Effect in assay [6] was 17.7%; in the assay filed under Homo sapiens, 39.2%; in assay [7] it was -14.9%; in assay [8], -13%; in [9], -4.78%.

Take `O=C(CCc1cc2n(n1)CCCN(Cc1ccccc1F)C2)NC1CC1`: the Percent Effect is -3.75% in assay [1]; 1.39% in [2]; 1.32% in assay [3]; 0.0735% in assay [4]; 6.71% in the assay with Trypanosoma cruzi; -2.21% in assay [5]. For the same compound, the Percent Effect was 10.2% in assay [6]; -26.8% in the assay listed under Homo sapiens; 2.1% in assay [7]; 5.13% in assay [8]; -4.12% in assay [9].

Values taken from ChEMBL document CHEMBL3988442, “University of Dundee, Small-Polar-MMV Screening Library” (2021).
